Measurements: PubChem BioAssay AID932 (The Scripps Research Institute Molecular Screening Center, 2007)
About 5,100 (2.5%) of roughly 200,000 compounds were called active. The sample holds actives, similar compounds and a random draw of the others, so the mix is not that of the screen. Values without a mark were called inactive.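 Rule for the calls: active = activation above the screen-wide mean activation plus 3 SD (cut at about 130% in these data); inactive = the rest.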 Where a SMILES comes first, the peptide text is derived from it. The star is where a group is joined. OPac = O=C(CO*)c1ccccc1; Bz = O=C(c1ccccc1)*

test: potentiators of IFN-gamma driven STAT1 reporter – cell-based, HTS, luciferase reporter, primary screen (AID 932); details: NIH 3T3 STAT1-luciferase reporter, luminescence, at 5.5 µM, stronger effect = higher value, 100% = IFN-gamma alone, no compound;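 note: raw ratio to IFN-gamma control signal so 100% means no change and 0% no light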

Row | Structure (SMILES) | activation (% of control)
1 | CCOc1ccc2nc(C(=O)N3CCCC(C)C3)sc2c1 (stereo not drawn) | 153% (active)
2 | CCC(=O)Nc1cccc(NC(=O)c2cccnc2)c1 | 98.6%
3 | CCOC(=O)c1sc(=NC(=O)/C=C/c2cccs2)n(C)c1C | 140% (active)
4 | CN(C)c1ccc2c(=O)[nH][nH]c(=O)c2c1 | 103%
5 | COc1ccc(OCc2ccc(-c3nc4ccccc4c(=O)n3N)o2)cc1 | 127%
6 | CC(C)(C)NC(=O)NC(=O)COC(=O)Cc1c(F)cccc1Cl | 113%
7 | O=C(CCSc1ccccc1)N1CCN(c2ccccc2F)CC1 | 135% (active)
8 | O=C(Cc1cccc2ccccc12)Nc1ccc2oc(-c3ccccc3)nc2c1 | 102%
9 | O=C(CSc1nnc(C2CC2)n1Cc1ccccc1)Nc1cccnc1Cl | 96.9%
10 | C#CCSc1nnc(-c2sc3ccccc3c2Cl)o1 | 140% (active)
11 | Cc1cccc(NC(=O)c2ccccc2NC(=O)C(C)(C)C)n1 | 95.8%
12 | C=CCNc1cnn(-c2ccc(C)cc2)c(=O)c1Cl | 134% (active)
13 | O=C(CNC(=O)c1ccccc1)NCC(=O)OCC(=O)c1ccccc1 (Bz-Gly-Gly-OPac) | 101%
14 | Cc1nn2cc(-c3ccc(Cl)cc3)cnc2c1Br | 140% (active)
15 | CCN(CC)c1ccc(C(=O)c2cnc(/N=C/N(C)C)s2)cc1 | 118%
16 | O=C(Nc1nnc(C2COc3ccccc3O2)o1)c1ccc(F)cc1 (stereo not drawn) | 98.5%
17 | CNC(=O)/C(C#N)=C/c1c(F)cccc1Cl | 82.9%
18 | N#Cc1c(NC(=O)C2CCCO2)sc2c1CCCCC2 (stereo not drawn) | 139% (active)
19 | COC(=O)c1sc(NC(=O)c2ccc(OC)cc2OC)nc1C | 75.1%
20 | Cc1cc(N/C=C\C(=O)c2ccc(Cl)c(Cl)c2)no1 | 135% (active)
21 | O=C(O)c1ccc(NC(=O)c2cccs2)cc1 | 98.1%
22 | O=C(C1CCN(C2CCN(Cc3ccc4cc(F)ccc4n3)CC2)CC1)N1CCCC1 | 98.4%
23 | O=C(NNC(=O)C1C2CCC(C2)C1C(=O)O)c1ccc(Cl)cc1 (stereo not drawn) | 110%
24 | CCCNC(=O)c1c(Cl)cnn1-c1ccc(C)cc1 | 142% (active)
25 | Fc1ccc2c(c1)C(c1cccnc1)=NNC(c1cccs1)=N2 | 103%

Row | Structure (SMILES) | activation (% of control)
26 | Cc1cccc(NC(=O)/C=C/c2ccc3c(c2)OCO3)n1 | 135% (active)
27 | Cc1nnnn1/C(=C\c1ccccc1)C(=O)OCC(=O)N1CC2(C)CC1CC(C)(C)C2 (stereo not drawn) | 99.2%
28 | COc1ccc(C2Nc3ccccc3C(=O)N2c2ccc(Cl)cc2)cc1Cn1cc([N+](=O)[O-])cn1 (stereo not drawn) | 181% (active)
29 | COc1ccc(C2=NN(c3nc4ccccc4s3)C(=O)C2)cc1 | 101%
30 | COc1cccc(-n2c(=O)c3c(C)c(C(=O)N(C)C)sc3n(CC(=O)NCCc3ccc(OC)c(OC)c3)c2=O)c1 | 97.9%
31 | Clc1ccc(-c2nnc(SCc3nc4ccccc4s3)o2)cc1 | 122%
32 | COc1ccc(/C=C/C(=O)Nc2ccc3c(c2)OCCO3)cc1OC | 96.8%
33 | COc1ccc(-c2csc(NC(=O)COC(=O)c3ccc(Br)o3)n2)cc1 | 129% (active)
34 | COc1ccc(CCNC(=O)c2ccco2)cc1 | 109%
35 | O=C(Nc1ccc(F)c([N+](=O)[O-])c1)C1CC(=O)N(Cc2ccccc2)C1 (stereo not drawn) | 95.9%
36 | CCOC(=O)N1CCN(C(=S)Nc2ccc(C)cc2C)CC1 | 96.2%
37 | CCc1nc(C)cn1S(=O)(=O)c1cc([N+](=O)[O-])ccc1Cl | 87.5%
38 | CN(c1ccc(C(=O)NCc2ccccn2)cc1)S(C)(=O)=O | 106%
39 | O=C(c1ccc(Cl)cc1)c1cnc(Nc2ccccc2)s1 | 119%
40 | Cc1ccccc1NC(=S)NNC(=O)c1cccc(Br)c1 | 104%
41 | Brc1ccc(-c2nnc(-c3ccccc3)o2)o1 | 138% (active)
42 | O=C(/C=C/c1ccc2c(c1)OCO2)NCc1ccc(F)cc1 | 101%
43 | CC(=NCC1CCCO1)c1c(O)[nH]c(=O)[nH]c1=O (stereo not drawn) | 106%
44 | COc1ccc(CCNC(=O)C(=O)NCc2ccccc2C)cc1OC | 96.8%
45 | CC(C)COC(=O)c1ccc(NC(=O)C2C3C=CC(C3)C2C(=O)O)cc1 (stereo not drawn) | 138% (active)
46 | COc1ccc2[nH]c(=O)c(-c3noc(-c4ccc(F)cc4)n3)cc2c1 | 114%
47 | Cc1cccc(C(=O)N2CCCN(C(=O)c3cccc(C)c3)CC2)c1 | 103%
48 | Cc1nnc(SCC(=O)N2CCc3ccccc32)n1-c1ccccc1 | 100%
49 | CCC(=O)Nc1c(C)n[nH]c1C | 102%
50 | OCCCN1c2ccccc2Nc2nnc(-c3ccccc3)cc21 | 156% (active)

Row | Structure (SMILES) | activation (% of control)
51 | COc1ccc(S(=O)(=O)NCC2CCCN(C(=O)c3occc3C)C2)cc1 (stereo not drawn) | 96.8%
52 | c1ccc(CSc2nnc(-c3ccco3)c(-c3ccco3)n2)cc1 | 97.8%
53 | C/[N+]([O-])=C\c1ccc([N+](=O)[O-])o1 | 99.5%
54 | Cc1ccc(C)c2[nH]c(=O)c(CCNC(=O)c3cccs3)cc12 | 102%
55 | Cc1cccc(NC(=O)c2ccc3nsnc3c2)c1C | 104%
56 | O=C(OCC(=O)c1c[nH]c2ccccc12)c1cccc(O)c1 | 93.7%
57 | COC(=O)c1c(C)[nH]c(C(=O)/C=C/c2ccc(Cl)cc2)c1C | 98.9%
58 | O=C(O)c1ccc(NC(=O)c2cn(-c3ccccc3)nc2-c2ccc(Cl)cc2)cc1 | 122%
59 | O=C(Nc1nnc(C2CC2)s1)c1ccccn1 | 129% (active)
60 | Cc1cccc(-n2ncc3c(N4CCc5ccccc54)ncnc32)c1 | 113%
61 | Cc1cccc2c1N(CCOc1ccccc1)C(=O)C2=O | 99%
62 | COc1ccc(-c2cn3ccsc3n2)cc1 | 135% (active)
63 | CCc1nnc(NC(=O)c2cccc(S(=O)(=O)N(C)c3ccc(OC)cc3)c2)s1 | 86.1%
64 | COc1ccc(-c2noc(CSc3ccc(C)cc3)n2)cc1 | 102%
65 | CCOC(=O)N1CCN(Cc2nc(Cc3cccc(C(F)(F)F)c3)no2)CC1 | 97.5%
66 | COc1ccccc1CNC(=O)c1ccc(SC)cc1OC | 109%
67 | COc1ccc(N2CCN(C(=O)/C(C#N)=C/c3ccccc3)CC2)cc1 | 105%
68 | COc1ccc(-n2c(C)cc(C(=O)CSc3nnc(-c4cccs4)o3)c2C)cc1 | 85.5%
69 | O=C(CC(=O)N/N=C\c1ccc(F)cc1)NCCc1ccccc1 | 100%
70 | O=C(COc1ccccc1[N+](=O)[O-])NC1CC1 | 92.9%
71 | O=C(Nc1nc2ccc(S(=O)(=O)N3CCCC3)cc2s1)C1CCCO1 (stereo not drawn) | 95.5%
72 | Cc1nonc1NC(=O)CSc1nc2ccccc2cc1C#N | 117%
73 | CN(C(=O)CSc1nncc2ccccc12)C1CCCCC1 | 131% (active)
74 | COc1ccc(-n2cnc3cc(C(=O)NC4CCCC4)ccc32)cc1 | 110%
75 | Cc1cc(C)c2nc(NC(=O)C3CCCO3)sc2c1 (stereo not drawn) | 151% (active)

Row | Structure (SMILES) | activation (% of control)
76 | Cc1cccc(N2CCN(S(=O)(=O)c3ccc4[nH]c(=O)c(=O)[nH]c4c3)CC2C)c1 (stereo not drawn) | 99.2%
77 | COc1ccc(-c2nc3cnccn3c2NC(C)(C)CC(C)(C)C)cc1O | 102%
78 | CCOC(=O)CSc1nc2ccc(C)cc2[nH]1 | 111%
79 | COC(=O)C1=C(N)Oc2c(oc(CO)cc2=O)C1c1c(F)cccc1Cl (stereo not drawn) | 95.5%
80 | CCSc1nc(C)c(CCOc2cccc(C)c2)c(=O)[nH]1 | 102%
81 | CN(NC(=O)C1CC(=O)N(c2ccccc2)C1)C1=NS(=O)(=O)c2ccccc21 (stereo not drawn) | 97.3%
82 | CCOC(=O)c1cccc(NC(=O)CCOc2ccccc2)c1 | 97.3%
83 | Oc1ccc(-c2csc(Nc3cccnc3)n2)cc1 | 110%
84 | COc1cccc(CNC(=O)CCN2C(=S)NC(C)(C)CC2C)c1 (stereo not drawn) | 100%
85 | Cc1csc(NC(=O)CSc2ccc(-c3ccc(F)cc3)nn2)n1 | 112%
86 | CCc1ccc(NC2Nc3cc(C)nn3S2)cc1 (stereo not drawn) | 171% (active)
87 | O=C(CSc1cccc[n+]1[O-])NCCCc1ccccc1 | 91.9%
88 | COc1ccccc1NC(=O)C1=C(C)NC(=O)NC1c1ccc(C)s1 (stereo not drawn) | 99.8%
89 | O=C(Nc1ccc(NC(=O)c2cccs2)cn1)c1ccco1 | 142% (active)
90 | CC(C)(C)c1ccc(/C=C/C(=O)NC2CCS(=O)(=O)C2)cc1 (stereo not drawn) | 104%
91 | Fc1cc(F)c2nc(N3CCOCC3)sc2c1 | 122%
92 | O=C(N/N=C\c1ccc(Br)cc1)c1ccc(Cn2cccn2)o1 | 118%
93 | Cc1nccc(-c2ccc(-n3c(C)ccc3C)cc2)n1 | 101%
94 | Cc1occc1C(=O)N1CCCc2ccccc21 | 104%
95 | Cn1c(=O)c2c(ncn2CCc2ccccc2)n(C)c1=O | 101%
96 | O=C(O)CC1S/C(=N\N=C/c2ccccc2O)N(c2ccc(O)cc2)C1=O (stereo not drawn) | 102%
97 | O=C1/C(=C\c2ccccc2Cl)SC(=S)N1CCC(=O)N1CCCc2ccccc21 | 98.2%
98 | Cc1ccc(NC(=S)N(CCCN2CCCC2)Cc2cccn2Cc2ccc(Cl)cc2)cc1 | 85.3%
